Results filed as inconclusive are left out. The source made the active and inactive calls. Unless noted, calls come from the whole dose curve.

Assay [1] can be described thus: qHTS for Inhibitors of the Functional Ribonucleoprotein Complex (vRNP) of Lassa (LASV) Arenavirus: LASV Primary Screen - GLuc reporter signal (AID 1347082; calls by dose curve; tested in HEK293 reporter line; note: nearly all actives have a fitted effect of over 60% in size). On the technique in general: qHTS replaces the single test concentration by a dilution series.
Assay [2] can be described thus: qHTS for Inhibitors of the Functional Ribonucleoprotein Complex (vRNP) of Lassa (LASV) Arenavirus: Viability assay - alamar blue signal for LASV Primary Screen (AID 1347083; calls by dose curve; tested in HEK293 reporter line; note: nearly all actives have a fitted effect of over 80% in size).
A short description of assay [3]: qHTS for Inhibitors of the Functional Ribonucleoprotein Complex (vRNP) of Lymphocytic Choriomeningitis Arenaviruses (LCMV): Viability assay - alamar blue signal for LCMV Primary Screen (AID 1347085; calls by dose curve; tested in HEK293 reporter line; note: nearly all actives have a fitted effect of over 80% in size).
Assay [4] has as its target Nucleoprotein (Lymphocytic choriomeningitis virus (strain Armstrong)) (UniProt P09992). Description: qHTS for Inhibitors of the Functional Ribonucleoprotein Complex (vRNP) of Lymphocytic Choriomeningitis Arenaviruses (LCMV): LCMV Primary Screen - GLuc reporter signal (AID 1347086). Note: nearly all actives have a fitted effect of over 70% in size.
Potency is the fitted concentration of half-maximal effect.

Nucleoprotein (Lymphocytic choriomeningitis virus (strain Armstrong)), sequence (P09992 whole entry, looked up): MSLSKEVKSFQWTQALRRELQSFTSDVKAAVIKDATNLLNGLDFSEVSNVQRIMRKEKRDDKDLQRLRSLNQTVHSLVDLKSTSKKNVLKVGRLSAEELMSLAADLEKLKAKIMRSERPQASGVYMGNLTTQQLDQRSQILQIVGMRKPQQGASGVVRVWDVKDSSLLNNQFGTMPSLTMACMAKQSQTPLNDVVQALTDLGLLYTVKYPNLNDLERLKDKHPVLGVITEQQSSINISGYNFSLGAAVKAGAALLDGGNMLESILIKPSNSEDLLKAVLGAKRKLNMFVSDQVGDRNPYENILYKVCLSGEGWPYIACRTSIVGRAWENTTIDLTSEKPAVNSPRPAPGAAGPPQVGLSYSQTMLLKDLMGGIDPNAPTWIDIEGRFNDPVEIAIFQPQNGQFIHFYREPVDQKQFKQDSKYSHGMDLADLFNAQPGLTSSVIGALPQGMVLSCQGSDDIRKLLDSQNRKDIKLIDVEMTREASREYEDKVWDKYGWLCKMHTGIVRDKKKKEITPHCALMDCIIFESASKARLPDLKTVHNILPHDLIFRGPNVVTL

Consider `CC(=Cc1ccccc1)C=C1SC(=S)N(CC(=O)O)C1=O`, for which the Potency entry in assay [1], in assay [2], in assay [3] and in assay [4] was “inactive” in each case.
As to `O=C(NC[C@H](O)c1ccccc1)c1ccccc1`, the Potency result in assay [1], in assay [2], in assay [3] and in assay [4] was “inactive” each time.
For `CC(C)(O)[C@H](O)Cc1cc2ccc(=O)oc2cc1O[C@@H]1O[C@H](CO)[C@@H](O)[C@H](O)[C@H]1O`, the Potency result in assay [1], in assay [2], in assay [3] and in assay [4] was “inactive” in each case.
For the compound `CC(C)N1[N]C(=C2C=c3cc(O)ccc3=N2)c2c(N)ncnc21`, the Potency in assay [1] was 2.73 µM (active); in assay [2] it was 685 nM (active); in assay [3], 1.09 µM (active); in assay [4], 611 nM (active).
Consider `CCCCCCCCC1OC1CCCCCCCC(=O)O` (stereo unspecified), for which the Potency entry in assay [1], in assay [2], in assay [3] and in assay [4] was “inactive” in each case.
In the case of `O=C(NC(Cc1ccccc1)C(=O)O)c1ccccc1` (stereo unspecified), the Potency entry in assay [1], in assay [2], in assay [3] and in assay [4] was “inactive” throughout.
For the compound `O[C@@H]1CCN2Cc3ccccc3N=C12`, the Potency entry in assay [1], in assay [2], in assay [3] and in assay [4] was “inactive” in each case.
For `CC1=CC2OC3CC4OC(=O)C=CC=CC(=O)OCCC(C)C(O)C(=O)OCC2(CC1O)C4(C)C31CO1` (stereo unspecified), the Potency entry in assay [1], in assay [2], in assay [3] and in assay [4] was “inactive” in each case.
Take `COc1cc(CCC(C)=O)ccc1O`: the Potency result in assay [1], in assay [2], in assay [3] and in assay [4] was “inactive” throughout.
As to `O=C1N[C@@H](Cc2c[nH]c3ccccc23)C(=O)N[C@H]1Cc1c[nH]c2ccccc12`, the Potency result in assay [1], in assay [2], in assay [3] and in assay [4] was “inactive” throughout.
As to `C=C[C@H]1[C@H](O[C@@H]2O[C@H](CO)[C@@H](O)[C@H](O)[C@H]2O)OC=C2C(=O)OCC[C@]21O`, the Potency entry in assay [1], in assay [2], in assay [3] and in assay [4] was “inactive” each time.
`COc1ccc(/C=C/C(=O)c2c(OC)cc(O)cc2OC)cc1`: the Potency entry in assay [1], in assay [2], in assay [3] and in assay [4] was “inactive” throughout.
For the compound `COc1cc(N2CCN(C)CC2)ccc1Nc1nc(N)c(C(=O)c2c(Cl)cccc2Cl)s1`, the Potency result in assay [1], in assay [2], in assay [3] and in assay [4] was “inactive” each time.
As for `Fc1ccc(C(c2ccc(F)cc2)N2CCN(CC=Cc3ccccc3)CC2)cc1`, the Potency entry in assay [1], in assay [2], in assay [3] and in assay [4] was “inactive” in each case.
Take `O=C1CCCCCCCCCCCCCCCO1`: the Potency entry in assay [1], in assay [2], in assay [3] and in assay [4] was “inactive” in each case.
Take `C[C@@H](O)[C@H]1O[C@]2(C)CCC[C@H]1O2`: the Potency entry in assay [1], in assay [2], in assay [3] and in assay [4] was “inactive” throughout.
Consider `C[C@@]12CC[C@H]3OC(=O)C=C3C1CC[C@@]13CC(CCC12)[C@](CO)(O[C@H]1O[C@H](CO)[C@@H](O)[C@H](O)[C@H]1O)C3` (stereo partly specified), for which the Potency entry in assay [1], in assay [2], in assay [3] and in assay [4] was “inactive” in each case.
As for `CC(=O)O[C@H]1C2[C@@H](OC(=O)Cc3ccccc3)[C@@H](C)C[C@]2(OC(C)=O)C(=O)/C(C)=C/[C@@H]2[C@H](CC[C@@]13CO3)C2(C)C` (stereo partly specified), the Potency entry in assay [1], in assay [2], in assay [3] and in assay [4] was “inactive” throughout.
In the case of `CC(C)C(=O)COc1c2occc2cc2ccc(=O)oc12`, the Potency result in assay [1], in assay [2], in assay [3] and in assay [4] was “inactive” each time.
Take `C=CCc1ccc(O)c(-c2cc(CC=C)ccc2O)c1`: the Potency result in assay [1], in assay [2], in assay [3] and in assay [4] was “inactive” throughout.
On to `COc1ccc(CCC(N)=O)cc1OC`, for which the Potency result in assay [1], in assay [2], in assay [3] and in assay [4] was “inactive” each time.
`CCN1CC2(COC(=O)c3ccccc3N)CCC(OC)C34C5CC6C(OC)CC(O)(C5C6OC)C(O)(C(OC)C23)C14` (stereo unspecified): the Potency result in assay [1], in assay [2], in assay [3] and in assay [4] was “inactive” each time.
For the compound `C=C1[C@H](n2cnc3c(=O)[nH]c(N)nc32)C[C@H](O)[C@H]1CO`, the Potency entry in assay [1], in assay [2], in assay [3] and in assay [4] was “inactive” each time.
As for `CC1(C)C=Cc2c(c3c(c4c(=O)c(-c5ccc(O)cc5)coc24)OC(C)(C)CC3)O1`, the Potency result in assay [1], in assay [2], in assay [3] and in assay [4] was “inactive” each time.
`CC(C)NC(=O)NC(C)C`: the Potency entry in assay [1], in assay [2], in assay [3] and in assay [4] was “inactive” throughout.
With `CC1(C)C(N(O)C(=O)Nc2ccc(Cl)cc2)N(c2ccc(Cl)cc2)C(=O)N1CC(=O)NN=CC=Cc1ccc([N+](=O)[O-])o1` (stereo unspecified), the Potency result in assay [1], in assay [2], in assay [3] and in assay [4] was “inactive” throughout.
In the case of `CCN1C[C@]2(C)CCC(OC)[C@@]34C5C[C@@H]6CC[C@@](O)(C5C(=O)O6)[C@@H](C(O)C23)[C@@H]14` (stereo partly specified), the Potency result in assay [1], in assay [2], in assay [3] and in assay [4] was “inactive” each time.
Turning to `COC(=O)C1=CO[C@@H](O[C@@H]2O[C@H](CO)[C@@H](O)[C@H](O)[C@H]2O)C2C1CC(O)O[C@H]2C` (stereo partly specified), the Potency result in assay [1], in assay [2], in assay [3] and in assay [4] was “inactive” each time.
On to `C[C@@H]1CC[C@H]2[C@H](C)[C@H]3CC[C@H]4C5[C@@H](O)CC6=CC(=O)CC[C@]6(C)[C@H]5C[C@H]4C3C(=O)N2C1` (stereo partly specified), for which the Potency result in assay [1], in assay [2], in assay [3] and in assay [4] was “inactive” each time.

These data come from PubChem BioAssay (NCATS).
